The list is not random: actives were taken first. Their share in the collection is about 14%.
Giardia FBPA inh: Giardia lamblia aldolase inhibition. actives 0.71% (n = 290,000). Potency, µM (doses to about 59.6 µM), inactives show at the top dose activity, negative = inhibition, actives largely listed as inhibitors. A8B2U2. AID 2451. purified Giardia FBPA; further: potency means the concentration at half of the fitted maximal effect; nearly all actives have a fitted effect of over 55% in size
Target sequence (A8B2U2 whole entry, looked up): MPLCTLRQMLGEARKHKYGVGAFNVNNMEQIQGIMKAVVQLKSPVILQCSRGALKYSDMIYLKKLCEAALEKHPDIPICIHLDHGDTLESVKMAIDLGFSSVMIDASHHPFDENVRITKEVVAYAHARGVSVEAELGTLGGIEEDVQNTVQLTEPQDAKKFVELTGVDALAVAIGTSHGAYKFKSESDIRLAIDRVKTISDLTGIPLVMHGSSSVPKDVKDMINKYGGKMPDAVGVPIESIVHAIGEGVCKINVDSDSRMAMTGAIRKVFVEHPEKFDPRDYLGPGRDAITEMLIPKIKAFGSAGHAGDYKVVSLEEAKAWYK
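40 nM FBPA preincubated 10 min at RT with compound (up to 57.5 uM final), then substrate plus GAPDH/TPI/NAD/arsenate coupling and diaphorase/resazurin added. Fluorescence read after 20 min at RT, 525/598 nm.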
HCMV inh: inhibitors of human cytomegalovirus. activity change, negative = inhibition, % at 57.5 µM. AID 1259415. HFF cells, HCMV-luciferase reporter, 72 h; hits give low values. actives 4.5% (n = 410,000); in the data active means activity change below about -60%; inconclusive means no clear call, values can overlap the other calls; inactive means above about -39%
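After 16 h attachment at 37C, HFF cells received test compound and HCMV-luciferase (1 PFU/cell); reporter luminescence read 72 h later, data normalized against buffer-only and known inhibitor Salinomycin.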
Pf growth 96h: P. falciparum growth inhibition at 96 hours; actives 6.9% (n = 320,000); Potency, µM (series often up to 28.7 µM), without a hit: top-dose activity change, negative = inhibition, usual class: inhibitors; P. falciparum luciferase reporter growth, 96 h; further: potency means the concentration at half of the fitted maximal effect
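Erythrocytes infected with luciferase-expressing P. falciparum were dispensed at 2% hematocrit and 0.05% parasitemia (final), then incubated with compounds 96 hours at 37 C in 5% CO2. Luminescence after detection reagent addition reported growth.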
Sm TGR block: S. mansoni TGR enzyme inhibition. Q962Y6. purified TGR, DTNB reduction, TNB absorbance 405 nm. Potency, µM (doses to about 114 µM), for inactives: at the highest dose activity change, negative = inhibition, usual class: inhibitors. actives 3% (n = 360,000). AID 485364; further: potency means the concentration at half of the fitted maximal effect; nearly all actives have a fitted effect of over 60% in size
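Kinetic colorimetric format: TGR-catalysed, NADPH-driven DTNB reduction monitored via TNB absorbance. Enzyme dispensed at 20 nM; compound exposure 15 min at room temperature before reaction start.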
Pf growth 48h: inhibits P. falciparum growth in the first generation, 48 h | P. falciparum luciferase growth in erythrocytes, 48 h | Potency, µM (top dose mostly 28.7 µM), without a hit: at the top dose activity change, negative = inhibition, most hits filed as inhibitors | actives 5.9% (n = 310,000); further: potency means the concentration at half of the fitted maximal effect
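Erythrocytes infected with P. falciparum carrying an integrated firefly luciferase reporter (2% hematocrit, 0.1% parasitemia final) were exposed to compounds in RPMI 1640 with 0.5% Albumax at 37 C, 5% CO2. Growth inhibition was scored as reduced luminescence.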
* = called active by the depositor; ? = inconclusive; nt = no result shown. Unless noted, the call rests on the fitted dose curve; in most records, active means well fitted curve in the direction sought with a large enough effect; inconclusive means small, poorly fitted or top-dose-only effect, or another doubt; inactive means no such curve, though single readings can be large; an effect the other way counts as inactive or inconclusive. On the % scale 0 is the no-effect control and ±100 the full control effect.

SMILES	Giardia FBPA inh	HCMV inh	Pf growth 96h	Sm TGR block	Pf growth 48h
CC1=C(C(=O)OCc2ccccc2)C(c2ccccc2Cl)NC(=O)N1CCCCCC(=O)O (centres undefined)	-18%	-11	-65%	2%	14%
CC(C)N(Cc1ccccc1)C(=O)CN1c2cccc3cccc(c23)S1(=O)=O	nt	-10	nt	nt	nt
Cc1oc(-c2cccc(Cl)c2)nc1CN1CCC(C(=O)NCCCN2CC(C)CC(C)C2)CC1 (centres undefined)	nt	nt	-26%	-7%	7.4µM*
Cc1cc(C)n(-c2ccc(C(=O)Nc3cccc(S(=O)(=O)N(C)C)c3)cc2)n1	-1%	-96*	?	-19%	-30%
O=C(C[C@H]1C[C@H](C(=O)N2CCOCC2)[C@@]2(CCC3CCCC3)c3[nH]c4cc(-c5ccco5)ccc4c3CCN2C1=O)NCCCn1ccnc1	nt	-90*	nt	nt	nt
COC(=O)CCCC1=CC2=CC(=O)C(C)(OC(=O)c3cccs3)C(=O)C2=CN1Cc1ccc2c(c1)OCO2 (centres undefined)	?	10	?	-29%	13µM*
CO/C=C\C=C/c1nnn(-c2ccc(Cl)cc2)n1	-6%	-64*	31%	8.9µM*	39%
O=C(Nc1ccc(NC(=O)c2cccs2)cc1Cl)c1ccco1	-4%	-14	13%	6%	86%
O=C(O)CSc1c2c(nc3cc(C(=O)Nc4ccc(F)c(Cl)c4)ccc13)CCC2	nt	-9	nt	-10%	nt
Cc1cccc(Nc2c(-c3cccs3)nc3nc(C)cc(C)n23)c1	nt	28	nt	0%	nt
O=C(c1ccc(Cl)cc1Cl)n1nnc2ccccc21	2%	nt	nt	nt	nt
COc1ccc(-n2nc(C(=O)NCC(=O)NC(C)C)c3ccccc3c2=O)cc1	-9%	?	21%	14%	-17%
O=C(c1ccc([N+](=O)[O-])cc1)N1CCN(c2cccc3[nH]ccc23)CC1	0%	-2	?	2%	?
Cc1ccc(NC(=O)c2ccc(-n3cccn3)c([N+](=O)[O-])c2)cc1C	-23%	121	?	11µM*	-11%
COC(=O)Cn1ncc(N2C3CC(CC(C)(C)C3)C2C)c(Cl)c1=O (centres undefined)	-1%	-3	-10%	-5%	?
COCCCNc1ncnc2c1sc1nc(-c3ccco3)c3c(c12)CC(C)(C)OC3	-2%	57	?	16µM*	?
CC(C)c1ccc(CN2CCC(Oc3ccc(C(=O)N4CCCC4)cc3)CC2)cc1	-10%	1	-31%	-34%	6.6µM*
CCOc1ncccc1C(=O)OC(C)C(=O)Nc1ccc(Cl)cn1 (centres undefined)	nt	12	32%	-5%	-2%
CN(C(=O)CN1C(=O)S/C(=C\c2ccccc2)C1=O)C1CCS(=O)(=O)C1 (centres undefined)	nt	1	13µM*	-6%	-7%
Cc1ccc(C(C#N)c2ccc(C(=O)c3ccc(F)cc3)cc2)cc1 (centres undefined)	-1%	-78*	-5%	3%	nt
Cc1cc2nc(N=C(N)N)nc(C)c2cc1C	-4%	-99*	0%	2%	?
CCN(CC)S(=O)(=O)c1cccc(-c2nnc(SCC(N)=O)n2C)c1	9%	28	?	1%	-3%
COc1ccc(-c2coc3c(C(=O)NCc4cccc(Cl)c4)cccc23)c(C)c1	nt	-62*	nt	nt	nt
CCN1CCN(CCNC(=O)c2ccc3c(c2)N(Cc2ccc(F)cc2)C(=O)/C(=C/c2ccccc2)S3)CC1	-1%	-81*	3%	-5%	6.6µM*
O=S(=O)(c1ccc(OCC(O)CNCc2ccco2)c(Cl)c1)N1CCOCC1 (centres undefined)	21%	-21	?	-6%	8.3µM*
COc1cccc(OCCNC(=O)CSc2ccc(C(F)(F)F)cc2[N+](=O)[O-])c1	2%	-27	44%	?	2%
